# Most compounds without a hit are left out; they make up all but 3% or so of the library.
# DRD3 agonist: qHTS of D3 Dopamine Receptor Agonist: qHTS. actives 0.58% (n = 410,000). max activation, %. AID 652048, 2013. D(3) dopamine receptor (Homo sapiens), P35462. D3R DiscoveRx beta-arrestin cells, luminescence, 90 min; in the data active = max activation above about 30%; note: 0% is about no effect
# Target sequence (P35462 whole entry, looked up): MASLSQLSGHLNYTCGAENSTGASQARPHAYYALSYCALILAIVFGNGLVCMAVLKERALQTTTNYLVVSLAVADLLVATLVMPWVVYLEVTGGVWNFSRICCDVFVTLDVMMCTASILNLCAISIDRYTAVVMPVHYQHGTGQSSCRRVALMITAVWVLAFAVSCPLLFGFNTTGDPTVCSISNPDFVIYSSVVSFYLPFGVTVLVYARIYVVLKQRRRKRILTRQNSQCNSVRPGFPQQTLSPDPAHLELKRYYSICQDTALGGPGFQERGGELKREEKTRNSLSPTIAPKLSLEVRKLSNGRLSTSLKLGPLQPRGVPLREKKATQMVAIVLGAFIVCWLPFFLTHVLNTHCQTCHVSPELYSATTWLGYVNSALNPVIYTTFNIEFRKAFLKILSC
#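 Cells at 1500/well, incubated overnight, then treated with pinned compounds (dopamine as control) for 90 min at 37 degrees C. DiscoveRx reagent added for 30 - 60 minutes at room temperature; luminescence read.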
# Glioma ERSR ind: qHTS for Inducers of the Endoplasmic Reticulum Stress Response (ERSR) in Human Glioma: qHTS; U87-MG GRP78 promoter luciferase reporter, 16 h; Potency, µM, without a hit: at the highest dose activation, most hits filed as activators; actives 0.02% (n = 420,000); AID 602332, 2012; note: potency is the fitted concentration of half-maximal effect; series mostly up to about 76 µM; % of control where 0% means no effect; nearly all actives have a fitted effect of over 35% in size
#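 Stably transfected U87-MG glioma cells carrying a GRP78-based luciferase sensor; 16 h compound incubation. Luminescence end-point read 10 min after Bright-Glo addition at room temperature.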
# Nrf2 ARE act: qHTS of Nrf2 Activators; AID 624171, 2012; Potency, µM (doses to about 46.1 µM), for inactives: at the highest dose activation, most hits filed as activators; AREc32 ARE-luciferase reporter (MCF7-derived line), luminescence, 24 h; actives 0.31% (n = 410,000); note: potency is the fitted concentration of half-maximal effect; % of control where 0% means no effect; nearly all actives have a fitted effect of over 65% in size
#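 Each well held 1000 AREc32 cells, which were incubated with compound for 24 hr at 37 deg C after overnight attachment, and ARE reporter activity was quantified by firefly luciferase luminescence.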
# DRD3 antagonist: qHTS of D3 Dopamine Receptor Antagonist: qHTS; D(3) dopamine receptor (Homo sapiens), P35462; D3R cells, DiscoveRx beta-arrestin luminescence, antagonist mode; active compounds read low; actives 2.5% (n = 360,000); max response, negative = inhibition, %; in the data active = max response below about -50%; inconclusive = no clear call, values can overlap the other calls; note: % is set by controls: 0 for no effect and ±100 for the full control effect
#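 Cells plated overnight at 1500 cells/well, then exposed to library compounds with dopamine controls for 90 minutes at 37 degrees C. DiscoveRx reagent added for 30–60 minutes at room temperature; luminescence read, quantitative HTS format.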
# * marks the source's active call; other numbers are inactive results; ? = inconclusive; nt = no result shown; ! = repeats disagree. Unless noted, calls come from the whole dose curve; as a rule, active = well fitted curve in the direction sought with a large enough effect; inconclusive = small, poorly fitted or top-dose-only effect, or another doubt; inactive = no such curve, though single readings can be large; an effect the other way counts as inactive or inconclusive.
SMILES,DRD3 agonist,Glioma ERSR ind,Nrf2 ARE act,DRD3 antagonist
COc1ccccc1Cn1c(C)c(C(=O)NCc2ccc(C#N)cc2)sc1=O,-6,2%,0%,-4
O=[N+]([O-])c1ccccc1-c1ccc(CN2CCN(c3ccccc3)CC2)o1,0,-2%,0%,-58*
Cc1cc(Br)cn2c(Cc3ccccc3C(F)(F)F)c(-c3cccc(Br)c3)nc12,1,nt,10%,11
COc1ccccc1NS(=O)(=O)c1ccc(NN=C2CCCCC2)c([N+](=O)[O-])c1,-7,-6%,3%,-61*
CC1CCN(CCCNc2cc(NCCO)c([N+](=O)[O-])c3nonc23)CC1,-24,-3%,1%,-20
Cc1ccc(C(=O)Nc2cccc(-c3nc(CNC(=O)C4(C)CC4)c(C)o3)c2)s1,nt,-3%,nt,nt
CCN(CC(=O)Nc1ccc(NC(C)=O)cc1)C(=O)/C=C/c1ccco1,5,-3%,0%,11
C=C(C)Cn1c(SCC(=O)Nc2cccc(C)c2)nc2sc3c(c2c1=O)CCCC3,34*,-2%,7%,nt
FC(F)(F)c1cccc(-c2nc(-c3ccncc3)no2)c1,4,-3%,11µM*,-24
CCN(CC1COc2ccccc2O1)C(=O)CN1C(=O)NC(C)(c2ccc(C)cc2)C1=O (configuration not stated),5,-3%,1%,-6
Cc1cc(N2CCN(C)CC2)nc(-c2ccccc2O)n1,-10,10%,3%,-28
O=C(COC(=O)c1ccccc1)Nc1cccc(S(=O)(=O)NC2=NCCCCC2)c1,-2,-1%,1%,20
O=C(CSc1nc(-c2ccccc2)c(-c2ccccc2)o1)N1CCCCC1,1,-3%,0%,19
Cc1ccc(CNc2nc(CN3CCNC(=O)C3)nc3ccccc23)o1,nt,2%,nt,nt
COc1ccc(/C=C/c2nc(C#N)c(NCc3ccc(C)cc3)o2)cc1OC,-11,-1%,5%,nt
CCOC(=O)N1CCN(C(=O)CSc2ccc3nnc(-c4cccnc4)n3n2)CC1,-23,-4%,0%,-98*
c1ccc(OCCOCCN2CCN(C(c3ccccc3)c3ccccc3)CC2)cc1,-30,-8%,5%,-78*
COc1ccc(-n2cc(CNCCc3ncc(C)[nH]3)c(-c3ccccc3Cl)n2)cc1,-3,-5%,0%,-19
CCC1(C)Cc2c(C#N)c(N)n(-c3ccccc3)c(=S)c2CO1 (configuration not stated),1,-3%,0%,-5
O=C(c1cccs1)N1CCN(CCCc2ccccc2)CC1,-6,1%,0%,-65*
COc1ccc(CC2(CO)CCN(C/C=C/c3ccccc3OC)CC2)cc1,-26,-1%,0%,-93*
O=S1(=O)N[C@@H](Cc2ccccc2)COc2cc(N3CCN(Cc4ccccc4F)CC3)ccc21,-3,nt,4%,-2
COc1ccc(NC(=O)C2Cc3c(-c4cccc(C(N)=O)c4)ccnc3O2)cc1OC (configuration not stated),39*,-2%,7%,0
O=C([C@H]1O[C@@H](n2ccc(=O)[nH]c2=O)[C@H](O)[C@@H]1O)N(CCC1=CCCCC1)CC1CC1,-15,-2%,1%,0
COc1ccc(OCC(=O)N/N=C(\C)c2cccs2)cc1,4,-5%,0%,1
SMILES,DRD3 agonist,Glioma ERSR ind,Nrf2 ARE act,DRD3 antagonist
CCC(Oc1ccccc1)C(=O)N[C@@H]1C(=O)N2[C@@H]1SC(C)(C)[C@@H]2C(=O)O (some centres not stated),7,nt,nt,nt
O=C1C=CC(=O)N1CCNc1ncc(C(F)(F)F)cc1Cl,-12,-15%,-3%,-113*
CCCN1C(=O)NC2(O)C(=O)c3ccccc3C12O (configuration not stated),0,-6%,0%,2
O=C(CCC(=O)c1cccs1)NNC(=O)c1ccccc1Cl,8,-7%,-1%,-4
COc1ccc(CNC(=O)C(C)OC(=O)c2cccn2C)cc1 (configuration not stated),1,-5%,0%,-25
COc1ccc(/C=C/C(=O)NC(=S)NNC(=O)c2cccnc2)cc1OC,3,-5%,4%,-61*
COc1ccccc1/C=C/c1cnccn1,nt,5%,nt,nt
O=C(NC(=S)Nc1cccc(O)c1)c1ccco1,-8,4%,11µM*,?
Cc1nc2c(C(=O)N3CCN(C)CC3)cnn2c(C)c1Cc1ccc(Cl)cc1,-37,-4%,0%,-75*
CN1CCCN(Cc2ccc(Cl)cc2Cl)CC1,-34,-4%,-1%,-78*
O=C(O)CCNc1ccc(NCCC(=O)O)c2c1C(=O)c1ccccc1C2=O,-16,-10%,-1%,-82*
C/C(=N\NC(=O)c1cc(C)nc2ccccc12)c1ccccn1,-15,-8%,?,-74*
COc1ccc(-n2c(C)cc(/C=C3\C(=O)NN(c4ccccc4)C3=O)c2C)cc1,4,1%,-2%,-59*
Cc1coc2cc3oc(=O)c(CCC(=O)NCCCN4CCOCC4)c(C)c3cc12,11,-2%,-1%,12
CCNC(=O)N(CC)C[C@H]1N[C@@](Cc2ccccc2)(C(=O)OC)[C@H]2C(=O)N(C)C(=O)[C@@H]12,46*,-2%,0%,-7
O=C(NC(=S)Nc1cccc(F)c1)c1cccc([N+](=O)[O-])c1,-9,6%,8%,-51*
COc1ccc(-c2cc(C(F)(F)F)nc(S(C)(=O)=O)n2)cc1,-19,-12%,-4%,-75*
O=C(NC(c1ccc(-c2ccccc2)cc1)c1cnccn1)C1CCN(CCOc2ccc(F)cc2)CC1 (configuration not stated),-13,-14%,-5%,-21
O=[N+]([O-])c1ccc(Cl)c(S(=O)(=O)/N=C(/Sc2ccc(Br)cc2)c2ccccc2)c1,nt,-3%,nt,nt
N#C/C(=N\Nc1ccc(Cl)cc1)C(=O)c1ccccc1,-2,-1%,11%,0
COc1ccc(NC(=O)/C(Cl)=C(/Cl)S(=O)Cc2ccccc2)cn1 (configuration not stated),-28,-14%,-2%,-131*
CCN(CC)c1ccc(NC(=O)Cn2nnc(-c3cccc(OC)c3OC)n2)c(C)c1,31*,0%,0%,16
Cc1cccc(C(=O)N2CCOc3ccc(CN(C)Cc4cc(C5CC5)n[nH]4)cc3C2)n1,nt,-5%,nt,nt
O=C(Nc1ccc(O)cc1)c1cc2ccccc2c(=O)s1,6,-1%,7%,-4
COc1cc(=O)n2c(c1C(=O)NCc1ccco1)CCN(C(=O)c1ccc(C)c(C)c1)CC2,nt,-3%,nt,nt
CCOC(=O)C(C)Sc1ccc2nnc(-c3ccc(F)cc3)n2n1 (configuration not stated),35*,-3%,0%,15
COc1ccc2c(c1)CC(C(=O)NCCN1CCN(c3ccccc3F)CC1)CO2 (configuration not stated),2,-1%,1%,nt
O=c1[nH][nH]cc1C=Nc1cc(Cl)ccc1O,4,1%,13µM*,0
O=C(CN1CCN(Cc2ccc3c(c2)OCO3)CC1)Nc1ccc2c(c1)OCO2,-5,-1%,-1%,?
FC(F)(F)c1ccccc1Cc1c(-c2cccc(Br)c2)nc2c3ccccc3ccn12,4,3%,13µM*,18
